These results are taken from the supplement of paper PMC11417369.

In all, about 25,000 sequences were measured (“ln(normalized median fluorescence intensity)”: median about 9.3, highest 2% from about 10 on). Shown is part of a subset that was picked to be rich in the highest values.

This assay has as its system PF3D7_0420300 AP2 domain 1 (GST-tagged). Nature of the assay: gcPBM binding intensity (ln(normalized median fluorescence intensity)); higher = stronger DNA binding. A digest of the protocol:
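Alexa488 anti-GST antibody, scanned at 488 nm, detected GST-tagged P. falciparum DNA-binding domains that had been expressed in E. coli and incubated for 1 h on an Agilent 4 × 180k array. The array carried primer-extended double-stranded 36-bp intergenic genomic probes and negative controls. Binding intensity is the highest Masliner-normalised natural-log median intensity across replicate spots of either orientation of each probe.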
Turning to “TTAGATATAAAAGCATGTACTTGTATAAAATATATA [XGTACX_site8272]”, the “gcPBM binding intensity (ln)” value worked out at 9.16.
To “TATATACATAAAATTTGTACATATATATATATATAT [XGTACX_site3214]” belongs 9.28; to “AAAAAAAAAAAAAGTACACACATACAGATAAATATA [CACACA_site5067]”, 9.66; to “TTTTTTTTTGTTTACACACACAAAATATTATATGTA [CACACA_site2470]”, 9.66.
As to “ATTATACACGCGCGCACACACAACAAAAAAAAAAAA [CACACA_site7630]”, the “gcPBM binding intensity (ln)” value came to 9.69.
For “AAAAAGAAAATATATACACACCAAAAAAAAAAAAAA [CACACA_site5698]” the value was 9.46.
For “ATACATCAAGGACACACACACACACCCACACCCACA [CACACA_site8013]” the value was 10.3; for “AACAGACAGAAACACACACACATATATATATATATA [CACACA_site3394]”, 9.81.
Consider “AAAAAACAGACATACACACACACACCCATATATATA [CACACA_site3392]”, for which the “gcPBM binding intensity (ln)” value stood at 10.2.
To “TAATAATCCACAAGCACACACACACCCATATATATA [CACACA_site1267]” belongs 10; to “TAACACATAAATAAATATATACATATATATAAAATA [CACACA_negctrl_site375]”, 9.36.
To “AAAAAAAAAAAACACACACACACATACCCATACATA [CACACA_site5575]” belongs 10.1.
To “AATATATACATACATACATGCATACATATATATAAC [TGCATGCA_site371]” belongs 9.37; to “GTTAATCACCATGTGGTGCATATAAGGGCATATTAT [GTGCAC_site9748]”, 9.22.
“ATAAATTAAAAACACACACACATCTGGATACCCCTA [CACACA_site5780]”: the “gcPBM binding intensity (ln)” value amounted to 10.1.
For “TAAAAAGGAAAACACACACACACATATATATATATA [CACACA_site3588]”, the “gcPBM binding intensity (ln)” value worked out at 9.9.
To “AACGCACGAGGACACACACACATATTTATATTTATA [CACACA_site6608]” belongs 9.87; to “TATATAGTAATATATACACACACTTGTCTTGTAAAA [CACACA_site990]”, 9.56.
To “TAAATACAGACATACACACATACACCCACATATATA [CACACA_site547]” belongs 9.95.
Turning to “AAATAGATAAACTAAACACACAAAAAAAAAAAAAAT [CACACA_site1179]”, the “gcPBM binding intensity (ln)” value amounted to 9.84.
For “TATAGAAGCATTCACACACACACATACATACACATA [CACACA_site1466]” the value was 10.2; for “ATAATAATATAAAAATGTACATATATTTATAATTGT [XGTACX_site3429]”, 9.23; for “TATATTAAACCATGTAGTACCTTGAATAAATATTAT [XGTACX_site8254]”, 9.23.
Turning to “AATATAAATGTGATTACACACAACAGATTTAAATGG [CACACA_site4802]”, the “gcPBM binding intensity (ln)” value is 9.53.
“CACTAAAATAGACACACACACACACGGATATAAATA [CACACA_site7873]”: the “gcPBM binding intensity (ln)” value was 10.3.
Take “AAAAACTATTGTAGGACACACAAAATTCCAATTTTA [CACACA_site1701]”: the “gcPBM binding intensity (ln)” value turned out to be 9.41.
As for “CCTCATATTATAGACACACACAAAAAAAATAAAAAA [CACACA_site180]”, the “gcPBM binding intensity (ln)” value is 9.74.
“ATTTCACAGAGACACACACACAATATATTTCCTTTT [CACACA_site7773]”: the “gcPBM binding intensity (ln)” value was 9.94.
For “TTGTAAGAAAAACACACACACACATATATATATATA [CACACA_site795]” the value was 9.95.
For “AAAAAAAAAAAACACACACACACACCCATATACATA [CACACA_site2664]” the value was 10.3; for “TATATATATATACCAACACACATACAGATATATATA [CACACA_site5060]”, 9.7.
To “TAAATTTATAGACACACACACATATAAATAAATATA [CACACA_site6530]” belongs 10; to “AAAATACACGCATACACACACACACCGACACATATA [CACACA_site4523]”, 10.2; to “AAAAAAAACAGACACACACACATAAATATAAATAAA [CACACA_site6214]”, 9.96.
Take “ACTTGTAAGAGACACACACACACACGGATATAAATA [CACACA_site6517]”: the “gcPBM binding intensity (ln)” value was 10.1.
With “AAAAAAAAAAAAAAATACAAGCACATTTATATAAGC [GTGCAC_negctrl_site695]”, the “gcPBM binding intensity (ln)” value amounted to 9.46.
To “CAAAAGAAGGTAAACACACACACACCCATACAAAAA [CACACA_site3765]” belongs 10.1; to “ATTATAAATATATTTTGTACTTAAAAGGAAAAAAAA [XGTACX_site55]”, 9.02.
To “AATTTTTATACGGATACACACAAAAAAAAATAAAAA [CACACA_site897]” belongs 9.53.
To “AAAACACTTATGGATTGTACAATAAAAATTATATTA [XGTACX_site7042]” belongs 9.26; to “AAAAAAATAATCATCACACACGGAGAATGTCCAATA [CACACA_site5305]”, 9.6; to “TATAAAATTTTTAAAAGTACATATTTTACATAATAC [XGTACX_site2193]”, 9.1.
CATATAAAAAATATGGTGCAGTTTTTTTTTTTTTTT: the “gcPBM binding intensity (ln)” value came to 9.1.
Regarding “TAATAGTTATAAAATACACACCAGGCATGATAAATG [CACACA_site4335]”, the “gcPBM binding intensity (ln)” value was 9.5.
“TAAAGAAATAAATACATACACACATATATATATATA [CACACA_site3363]”: the “gcPBM binding intensity (ln)” value was determined as 9.46.
For “GTAGTCCAAAAAAAGCGTACACAGAAAAAAAAAAAA [XGTACX_site4273]” the value was 9.14.
